Measured values published in PubChem BioAssay.
Unmarked numbers belong to inactive results. Calls of active or inactive are those of the source.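 The calls were made as follows, unless noted: active = mean inhibition over 43.08%, the solvent-only control mean plus 3 SD; inactive = the rest.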

How the values were obtained:
[1] = molecular target: Nuclear receptor coactivator 3 (Homo sapiens) (UniProt Q9Y6Q9); assay: NCOA3 GAL4-fusion reporter inhibition – cell-based, luminescence, quadruplicate, confirmation (AID 588792); settings: HEK293 GAL4-SRC3 luciferase reporter, at 3.6 µM, hits give high values;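 also: 0% = DMSO treated cells and 100% = gossypol at 36 µM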
[2] = tested on: transactivating tegument protein VP16 (Human herpesvirus 1), Gal4-VP16 luciferase reporter; assay: repression of VP16-driven luciferase reporter – cell-based, luminescence, high throughput, counter-screen for SRC3 inhibitor project (AID 588794; in the data active = inhibition above about 30%); settings: mammalian cells, at 3.6 µM, hits give high values
[3] = molecular target: Nuclear receptor coactivator 1 (Homo sapiens) (UniProt Q15788); assay: NCOA1 GAL4-fusion reporter inhibition – cell-based, luminescence, quadruplicate, confirmation (AID 588820;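 active = mean inhibition above 46.68%, the untreated control wells mean plus 3 SD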;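 also: 0% = DMSO wells and 100% = gossypol 36 µM treated wells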); settings: HEK293 GAL4-SRC1 luciferase reporter, at 3.6 µM, hits give high values
[4] = repression of VP16-driven luciferase reporter – cell-based, luminescence, high throughput, counter-screen for SRC1 inhibitor project (AID 588824; in the data active = inhibition above about 25%); settings: cell-based VP16 transactivation luciferase luminescence; at 3.6 µM; hits give high values
[5] = StAR promoter reporter inhibitors, counter-screen for LRH-1 inverse agonist project, cell-based, luminescence, high throughput (AID 651611; in the data active = inhibition above about 28%); settings: StAR promoter luciferase reporter counterscreen, at 3.6 µM, hits give high values
[6] = molecular target: Nuclear receptor subfamily 5 group A member 2 (Homo sapiens) (UniProt O00482); assay: NR5A2 activity suppression in reporter cells – cell-based, luminescence, confirmation (AID 651613; in the data active = inhibition above about 42%;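 also: HEK293T cells co-transfected with LRH-1 and StAR promoter luciferase reporter; 0% = vehicle wells and 100% = parental cells lacking receptor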); settings: cell-based LRH-1 luciferase reporter, inverse agonism; at 3.6 µM; hits give high values
[7] = molecular target: Steroidogenic factor 1 (Homo sapiens) (UniProt Q13285); assay: inverse agonism at SF1 nuclear receptor – cell-based, luminescence, high throughput, counter-screen for LRH-1 inverse agonist project (AID 651614; in the data active = inhibition above about 44%;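 also: cells cotransfected with StAR promoter reporter and SF1 expression vector; 0% = vehicle on cells with receptor and 100% = vehicle on cells lacking receptor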); settings: cell-based SF1 luciferase reporter, at 3.6 µM, hits give high values
[8] = compounds suppressing VP16-driven luciferase signal – cell-based, luminescence, high throughput, counter-screen for LRH-1 inverse agonist project (AID 651615; in the data active = inhibition above about 33%); settings: Gal4-VP16 luciferase reporter cells, at 3.6 µM, hits give high values

Nuclear receptor subfamily 5 group A member 2 (Homo sapiens), sequence (O00482 whole entry, looked up): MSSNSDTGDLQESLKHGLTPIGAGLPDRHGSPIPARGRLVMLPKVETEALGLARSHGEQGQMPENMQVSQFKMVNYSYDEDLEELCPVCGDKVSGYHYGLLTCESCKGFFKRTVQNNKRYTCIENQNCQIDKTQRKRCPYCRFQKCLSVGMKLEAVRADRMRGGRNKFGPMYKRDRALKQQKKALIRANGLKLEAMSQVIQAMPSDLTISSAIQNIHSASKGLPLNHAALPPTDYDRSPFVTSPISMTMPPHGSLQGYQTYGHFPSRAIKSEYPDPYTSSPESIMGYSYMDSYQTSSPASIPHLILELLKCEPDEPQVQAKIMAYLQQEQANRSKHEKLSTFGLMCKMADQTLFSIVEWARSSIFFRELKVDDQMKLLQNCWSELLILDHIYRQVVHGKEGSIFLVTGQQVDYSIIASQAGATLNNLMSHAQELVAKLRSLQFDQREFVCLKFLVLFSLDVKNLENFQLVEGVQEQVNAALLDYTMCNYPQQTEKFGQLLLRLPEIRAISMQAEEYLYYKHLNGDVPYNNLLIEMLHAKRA
Nuclear receptor coactivator 1 (Homo sapiens), sequence (Q15788 whole entry, looked up, the tested form may be a part): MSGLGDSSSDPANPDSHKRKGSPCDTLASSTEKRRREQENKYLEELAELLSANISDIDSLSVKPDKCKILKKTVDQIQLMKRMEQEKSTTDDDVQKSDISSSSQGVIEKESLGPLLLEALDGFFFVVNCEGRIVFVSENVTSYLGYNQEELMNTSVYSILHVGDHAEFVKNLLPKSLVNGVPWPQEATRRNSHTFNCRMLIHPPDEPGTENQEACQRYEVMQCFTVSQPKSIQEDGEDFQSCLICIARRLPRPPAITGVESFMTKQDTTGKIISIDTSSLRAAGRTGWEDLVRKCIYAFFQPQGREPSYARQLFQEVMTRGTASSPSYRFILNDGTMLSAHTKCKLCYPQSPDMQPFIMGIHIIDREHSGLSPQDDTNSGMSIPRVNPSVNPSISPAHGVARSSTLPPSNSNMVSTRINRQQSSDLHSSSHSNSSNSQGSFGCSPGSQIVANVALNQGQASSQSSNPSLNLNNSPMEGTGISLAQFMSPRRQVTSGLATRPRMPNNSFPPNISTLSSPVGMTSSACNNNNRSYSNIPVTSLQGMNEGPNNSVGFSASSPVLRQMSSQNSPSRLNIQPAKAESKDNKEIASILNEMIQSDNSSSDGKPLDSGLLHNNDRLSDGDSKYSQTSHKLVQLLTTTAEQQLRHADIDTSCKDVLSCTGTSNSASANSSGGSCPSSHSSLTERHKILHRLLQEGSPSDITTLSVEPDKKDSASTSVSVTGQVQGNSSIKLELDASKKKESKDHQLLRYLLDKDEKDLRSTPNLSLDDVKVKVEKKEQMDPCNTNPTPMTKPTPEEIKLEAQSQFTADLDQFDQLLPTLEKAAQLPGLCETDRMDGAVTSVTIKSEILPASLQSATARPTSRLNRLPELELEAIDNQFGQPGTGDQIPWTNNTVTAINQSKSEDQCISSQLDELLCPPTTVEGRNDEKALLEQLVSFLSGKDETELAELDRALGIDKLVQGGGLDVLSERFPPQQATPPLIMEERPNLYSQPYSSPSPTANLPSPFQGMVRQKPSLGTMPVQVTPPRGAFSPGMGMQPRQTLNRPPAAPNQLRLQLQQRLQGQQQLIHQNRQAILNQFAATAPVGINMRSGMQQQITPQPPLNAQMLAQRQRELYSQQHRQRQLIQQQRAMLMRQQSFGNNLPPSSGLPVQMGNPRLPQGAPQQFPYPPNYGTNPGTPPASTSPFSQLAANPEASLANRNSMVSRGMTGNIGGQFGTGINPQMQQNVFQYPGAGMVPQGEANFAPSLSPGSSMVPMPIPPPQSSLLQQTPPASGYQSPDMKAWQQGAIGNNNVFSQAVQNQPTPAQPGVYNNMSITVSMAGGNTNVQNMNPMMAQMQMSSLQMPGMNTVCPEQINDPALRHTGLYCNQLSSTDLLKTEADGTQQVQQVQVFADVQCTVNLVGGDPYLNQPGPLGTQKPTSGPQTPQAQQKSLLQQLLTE
Nuclear receptor coactivator 3 (Homo sapiens), sequence (Q9Y6Q9 whole entry, looked up, the tested form may be a part): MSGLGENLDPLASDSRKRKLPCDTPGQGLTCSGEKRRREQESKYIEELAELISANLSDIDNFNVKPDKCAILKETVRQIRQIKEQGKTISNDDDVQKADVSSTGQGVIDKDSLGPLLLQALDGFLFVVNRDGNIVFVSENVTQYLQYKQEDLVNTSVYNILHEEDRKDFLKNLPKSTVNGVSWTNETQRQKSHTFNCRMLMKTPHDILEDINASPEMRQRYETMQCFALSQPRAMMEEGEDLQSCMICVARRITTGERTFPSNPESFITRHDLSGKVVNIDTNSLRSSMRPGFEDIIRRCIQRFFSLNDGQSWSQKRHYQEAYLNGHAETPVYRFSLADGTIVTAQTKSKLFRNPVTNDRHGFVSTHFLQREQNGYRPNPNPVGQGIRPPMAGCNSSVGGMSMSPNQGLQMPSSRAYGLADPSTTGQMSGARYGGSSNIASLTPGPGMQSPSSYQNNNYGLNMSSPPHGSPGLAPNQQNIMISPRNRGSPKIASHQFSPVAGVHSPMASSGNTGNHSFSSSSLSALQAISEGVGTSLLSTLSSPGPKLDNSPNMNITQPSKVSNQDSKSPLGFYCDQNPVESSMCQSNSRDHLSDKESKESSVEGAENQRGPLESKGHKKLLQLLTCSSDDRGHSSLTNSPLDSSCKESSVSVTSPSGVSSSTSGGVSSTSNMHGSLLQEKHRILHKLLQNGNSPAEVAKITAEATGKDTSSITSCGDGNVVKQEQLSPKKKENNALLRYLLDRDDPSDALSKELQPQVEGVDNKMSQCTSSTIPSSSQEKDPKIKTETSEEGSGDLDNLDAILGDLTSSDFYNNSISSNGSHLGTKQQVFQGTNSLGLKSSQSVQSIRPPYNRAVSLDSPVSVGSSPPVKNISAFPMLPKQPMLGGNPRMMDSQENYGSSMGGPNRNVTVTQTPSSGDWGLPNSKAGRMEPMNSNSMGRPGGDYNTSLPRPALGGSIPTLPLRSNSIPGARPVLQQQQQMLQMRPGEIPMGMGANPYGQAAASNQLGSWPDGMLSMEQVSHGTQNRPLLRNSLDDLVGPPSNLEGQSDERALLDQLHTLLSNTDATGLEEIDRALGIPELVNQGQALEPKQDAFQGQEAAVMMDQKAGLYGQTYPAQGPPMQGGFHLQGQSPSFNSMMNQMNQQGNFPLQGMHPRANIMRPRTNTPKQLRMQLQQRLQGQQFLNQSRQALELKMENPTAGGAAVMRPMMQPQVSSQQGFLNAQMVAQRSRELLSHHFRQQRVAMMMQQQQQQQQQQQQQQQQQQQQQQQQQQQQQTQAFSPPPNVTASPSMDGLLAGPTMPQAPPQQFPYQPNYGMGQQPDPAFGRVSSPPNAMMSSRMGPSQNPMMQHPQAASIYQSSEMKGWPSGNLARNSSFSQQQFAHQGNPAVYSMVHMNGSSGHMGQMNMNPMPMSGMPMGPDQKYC
Steroidogenic factor 1 (Homo sapiens), sequence (Q13285 whole entry, looked up, the tested form may be a part): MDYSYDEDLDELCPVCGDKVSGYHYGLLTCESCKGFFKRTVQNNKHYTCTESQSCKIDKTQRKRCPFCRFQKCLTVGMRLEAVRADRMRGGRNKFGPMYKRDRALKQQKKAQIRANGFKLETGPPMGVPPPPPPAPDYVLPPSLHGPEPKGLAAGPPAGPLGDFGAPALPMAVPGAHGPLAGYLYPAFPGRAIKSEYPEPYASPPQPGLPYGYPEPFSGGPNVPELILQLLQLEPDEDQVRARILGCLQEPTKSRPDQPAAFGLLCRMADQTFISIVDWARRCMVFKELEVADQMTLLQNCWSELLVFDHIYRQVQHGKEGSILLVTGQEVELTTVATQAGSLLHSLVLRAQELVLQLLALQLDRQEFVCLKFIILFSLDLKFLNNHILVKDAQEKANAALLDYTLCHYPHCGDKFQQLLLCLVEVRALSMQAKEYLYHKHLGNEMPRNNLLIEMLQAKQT

| SMILES | inhibition [1] | inhibition [2] | inhibition [3] | inhibition [4] | inhibition [5] | inhibition [6] | inhibition [7] | inhibition [8] |
| --- | --- | --- | --- | --- | --- | --- | --- | --- |
| CC1Cc2cc(-c3csc(NC(=O)Cc4cccs4)n3)ccc2N1S(C)(=O)=O (centres undefined) | 14.4% | 42.5% (active) | -1.43% | 57.8% (active) | 47.4% (active) | 63.7% (active) | 62% (active) | 69.9% (active) |
| N=c1c2c(n(Cc3cccc(Cl)c3)c3c1CCC3)CCCC2 | 42.1% | 65.2% (active) | 40.5% | 73.9% (active) | 53.3% (active) | 108% (active) | 83.8% (active) | 85.4% (active) |
| COc1ccc(-c2noc(CCCC(=O)O)n2)cc1 | 44.7% (active) | 36.1% (active) | 30.7% | 26% (active) | 39% (active) | 47.8% (active) | 40.1% | 30.7% |
| O=C(NC(Nc1nc2ccc([N+](=O)[O-])cc2s1)(C(F)(F)F)C(F)(F)F)c1ccccc1Cl | 65.5% (active) | 86.2% (active) | 27.1% | 86% (active) | 82.2% (active) | 103% (active) | 93.4% (active) | 89.8% (active) |
| Cc1ccc2nc(NC(=O)CSCC(=O)OCC(=O)c3ccccc3)sc2c1 | 46.5% (active) | 39% (active) | 7.46% | 30.5% (active) | 19.2% | 52.4% (active) | 39.6% | 32.6% (active) |
| CCOc1ccc(C(=O)Nc2cnn(Cc3ccc(Cl)c(Cl)c3)c2)cc1 | 16% | 44.1% (active) | 26.8% | 36.8% (active) | 39% (active) | 62.7% (active) | 60.1% (active) | 70.5% (active) |
| Cc1cc(/C=C2\SC(=S)N(C)C2=O)c(C)n1-c1ccc(O)cc1 | 73.9% (active) | 61.8% (active) | 49% (active) | 47.5% (active) | 40.3% (active) | 7.93% | 48% (active) | 39.5% (active) |
| COc1cccc(/C=N/Nc2ccc(C(=O)O)cc2)c1O | 68% (active) | 63.8% (active) | 12.8% | 64.4% (active) | 68.7% (active) | 68.3% (active) | 73% (active) | 68.7% (active) |
| CCN(CC)CCn1c2ccccc2c2cnc(N)c(C#N)c21 | 5.22% | 35.2% (active) | 30.1% | 50.6% (active) | 35.7% (active) | 65.8% (active) | 57.4% (active) | 74.8% (active) |
| COC(=O)c1c(NC(=O)c2cccc([N+](=O)[O-])c2)sc(C(N)=O)c1C | 23.4% | 55.9% (active) | 18.9% | 47.2% (active) | 46.9% (active) | 84.6% (active) | 80.5% (active) | 69.2% (active) |
| Nc1ncnc2c(C3OC(CO)C(O)C3O)c[nH]c12 (centres undefined) | 97.4% (active) | 96.5% (active) | 95.7% (active) | 96% (active) | 95.6% (active) | 111% (active) | 98.2% (active) | 97.7% (active) |
| CCCCC(=O)NC(c1ccc(Cl)cc1)c1ccc2cccnc2c1O (centres undefined) | 66.9% (active) | 62.4% (active) | 51.3% (active) | 62.2% (active) | 67.9% (active) | 87.8% (active) | 86.1% (active) | 69.1% (active) |
| c1ccc(-c2nn(-c3ccccc3)[n+](-c3ccccc3)n2)cc1 | 20.3% | 14.7% | -0.24% | 15.6% | 23.8% | 43.8% (active) | 46% (active) | 48.5% (active) |
| Cc1ccc(N(CCC#N)C(=O)CCl)cc1C | 54.3% (active) | 14.7% | 7.31% | 28.4% (active) | 14.8% | 58.5% (active) | 49.2% (active) | 15.7% |
| NC1=C(Br)C(=O)c2ncccc2C1=O | 72.1% (active) | 60.8% (active) | 49.1% (active) | 54.8% (active) | 70.9% (active) | 92.9% (active) | 84.3% (active) | 79.3% (active) |
| COc1ccc(/C=C/c2cc(-c3ccc(C)cc3)o[n+]2C)cc1 | 65.6% (active) | 74.6% (active) | 56.2% (active) | 71.5% (active) | 62.3% (active) | 98.9% (active) | 89.8% (active) | 83.6% (active) |
| CCCCCCCn1c2c(c(=N)c3c1CCC3)CCCC2 | 70.2% (active) | 81.8% (active) | 56.2% (active) | 83.4% (active) | 79.3% (active) | 110% (active) | 95.8% (active) | 98.2% (active) |
| CCCCCCCCCCn1c2c(c(=N)c3c1CCC3)CCC2 | 85.2% (active) | 89.5% (active) | 57.1% (active) | 89.7% (active) | 82.1% (active) | 108% (active) | 94.5% (active) | 95.2% (active) |
